The campaign covered roughly 1,300 compounds. About 140 (11%) were called active. Not all results are given here. Measured potencies and affinities stand elsewhere. Unmarked numbers belong to inactive results. No rule for the calls is given here.
target: Prostaglandin E2 receptor EP2 subtype (Homo sapiens) (UniProt P43116); assay: EP2 receptor modulators, dose response, cell-based, human EP2, PGE2 EC50 shift (AID 1421); details: EP2-expressing cells, PGE2 EC50 shift by compound; at 20 µM
Sequence (P43116 whole entry, looked up): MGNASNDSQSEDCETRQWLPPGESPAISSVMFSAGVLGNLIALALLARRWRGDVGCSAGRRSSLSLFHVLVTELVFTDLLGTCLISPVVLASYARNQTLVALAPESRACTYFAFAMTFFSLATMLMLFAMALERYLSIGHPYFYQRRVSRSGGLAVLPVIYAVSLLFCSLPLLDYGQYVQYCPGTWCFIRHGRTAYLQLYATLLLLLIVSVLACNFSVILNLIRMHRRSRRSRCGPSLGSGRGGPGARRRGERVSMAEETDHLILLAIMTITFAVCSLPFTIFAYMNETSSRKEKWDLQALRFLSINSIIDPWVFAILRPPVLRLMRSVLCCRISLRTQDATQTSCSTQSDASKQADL

Structure (SMILES)	PGE2 EC50 with compound
CCCSc1nc(N2CCOCC2)c2c(c1C#N)CCCC2	340 pM
Cc1ccc2cccc(NC(=O)c3ccc(Br)o3)c2n1	120 pM
Cc1cccc(-c2nc(=S)c3c(n2Cc2ccco2)CCCC3)c1	550 pM
COc1ccccc1CN(C)CC(=O)Nc1ccccc1-c1ccccc1	720 pM
CN(CC(=O)Nc1ccccc1Oc1ccccc1)Cc1ccccc1F	300 pM
CC(C)c1nc(SCc2c(F)cccc2Cl)c2c(=O)n(C)c(=O)n(C)c2n1	230 pM
CC1CN(c2nc3ccccc3cc2-c2ccccc2)CC(C)O1 (stereo not given)	310 pM
CCCc1cc(-c2n[nH]c(=S)n2Cc2ccccc2)cs1	760 pM
CCCCn1c(-c2csc(CCC)c2)n[nH]c1=S	430 pM
Cc1ccc(C(=O)N2N=C(c3ccccc3)CC2(O)C(F)(F)F)o1 (stereo not given)	310 pM
CCOc1cc(/C=N/NC(N)=O)ccc1OC(=O)c1ccc(C)cc1	420 pM
Cc1ccc2nc(-c3ccncc3)cc(-c3ccccc3)c2c1	170 pM
Nc1nc(Cc2ccccc2)nc(Cc2ccccc2)c1-c1ccccc1	430 pM
CC(C)c1ccc(OCC(=O)NC(=S)Nc2ccc3c4c(cccc24)CC3)cc1	18600 pM
O=c1c2c(n3nnnc3n1-c1ccccc1)-c1ccccc1CC21CCCC1	770 pM
Nn1cnc2c(c1=O)C1(CCCCC1)Cc1ccccc1-2	340 pM
CCCn1c(SCC(=O)Nc2sc(C)c(C)c2C(=O)OCC)nc2c1c(=O)n(C)c(=O)n2C	470 pM
CCCCN1C=C(C(=O)OC)C(c2ccccc2Cl)C(C(=O)OC)=C1	380 pM
COc1ccc(C(=O)c2cnc3ccccc3c2-c2ccccc2)cc1	790 pM
CCCCOc1c(Br)cc(/C=N/O)cc1OCC	480 pM
COC(=O)c1c(NC(=O)CSc2nnc(-c3cccnc3)n2Cc2ccco2)sc(C)c1C	690 pM
O=C(CSc1nnc(-c2cc3ccccc3cc2O)n1Cc1ccco1)c1ccc(F)cc1	830 pM
CC(=O)c1ccc(S(=O)(=O)NCCCC(=O)NCCc2ccccn2)cc1	920 pM
CC(C)Cc1nc2sc3c(=O)[nH]cnc3c2c2c1CCC2	650 pM
C#CCSc1nc(Cc2ccc(Cl)cc2)nc2ccccc12	250 pM
Cc1cc(C(=O)CSc2nc3ccccc3c(=O)n2C)c(C)n1Cc1ccc2c(c1)OCO2	290 pM
CC(C)CCn1c(N2CCN(c3cccc(Cl)c3)CC2)nc2c1c(=O)[nH]c(=O)n2C	570 pM
COc1ccc(Cn2c(-c3ccc(OC)cc3)nc3ccccc32)cc1	800 pM
Clc1ccc(Cn2c(/C=C/c3ccco3)nc3ccccc32)cc1	660 pM
N#CCSc1nc2sc3c(c2c(=O)n1C1CCCCC1)CCCC3	320 pM
